PAX8 reporter – PAX8 transcriptional activity inhibition. RMG-I TPO-luciferase reporter, SteadyGlo, 24 h. inhibition, % at 12.6 µM. actives 1.2% (n = 360,000). AID 652154;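 active means mean replicate inhibition at least 60% with every replicate also reaching 60%; inconclusive means only one of the two criteria is met; inactive means mean below 60% and not all replicates reaching 60%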;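 further: luciferase light reporting Pax8 driven TPO promoter activity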
HIV Env fusion – inhibitors of HIV Env-mediated cell fusion; HeLa-JRFL Env/CEM21 cell fusion, luciferase; inhibition, % at 12.3 µM; actives 1.1% (n = 360,000); AID 651610;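 active means mean replicate inhibition score of at least 50 and every replicate individually at or above 50; inconclusive means only one of the two criteria met; inactive means mean below 50 and not all replicates reaching 50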
EWS-Fli block – inhibitors of EWS/Fli oncoprotein transcriptional activity; A673 NR0B1-luciferase reporter, viability-normalised; inhibition, % at 12.6 µM; actives 0.67% (n = 350,000);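 active means mean inhibition of at least 50% after viability correction, with every replicate also passing that limit; inconclusive means mean reaches 50% but only one of two replicates passes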;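 further: firefly luciferase signal divided by Alamar Blue viability fluorescence both relative to DMSO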
INS-1E GSIS act – primary screen for activators of insulin secretion dependent on glucose, INS-1E cells, GLuc reporter luminescence. INS-1E GLuc reporter insulin secretion, 2-3 h. activation, % at 16.6 µM. actives 0.61% (n = 370,000);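 active means lowest replicate activation of at least 40%, so every replicate reaches that level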
C2C12 statin – protects C2C12 myotubes from simvastatin toxicity. actives 0.78% (n = 330,000). ATP luminescence, 48 h; scaled: DMSO 0, geranylgeraniol control 100. rescue of ATP level, % at 7.49 µM;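 active means mean ATP rescue above about 67%, or every replicate alone reaching that limit, limit read from the data, passing the limit was not always enough; inconclusive means no clear call, values can overlap the other calls; inactive means mean under the limit and some replicate under it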;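 further: myotubes were challenged with 10 µM simvastatin during compound exposure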
miR-122 sensor – miR-122 inhibition in Huh7 cells; actives 0.3% (n = 340,000); activation (reporter increase), % at 12.5 µM; Huh7 miR-122 Renilla luciferase sensor, 48 h; neutral wells = 0, positive control = 100; AID 602342;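 active means mean replicate activation score at least 90 and every replicate individually at or above 90; inconclusive means only one of the two criteria met; inactive means neither criterion met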;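 further: higher luciferase means less miR-122 activity so hits act as miR-122 inhibitors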
Numbers stand for hits; n = inactive; u = inconclusive; x = no result shown; [ ] = remark or other dose. Sampled rows, rich in hits. Any-hit rate of the full collection: about 3.1%.

SMILES | PAX8 reporter | HIV Env fusion | EWS-Fli block | INS-1E GSIS act | C2C12 statin | miR-122 sensor
C[C@@H]1CN([C@H](C)CO)C(=O)c2cc(NS(=O)(=O)c3ccccc3)ccc2O[C@@H](C)CCCCO[C@H]1CN(C)Cc1ccc(Cl)c(Cl)c1 | 94 | n | n | n | x | n
COc1ccccc1-n1c(C)nnc1SCC(=O)Nc1cc(C)cc(C)c1 | x | 55.6 | x | x | n | n
CSc1nnc(NC(=O)c2nc(S(=O)(=O)Cc3cccc(C)c3)ncc2Cl)s1 | n | 89 | x | n | n | n
COCCNC(=O)c1cc(S(=O)(=O)N(C)C2CCCCC2)ccc1Cl | n | 57 | n | n | n | n
CCOc1ccc(N(CC(=O)NCc2ccco2)S(=O)(=O)c2ccc(OC)c(OC)c2)cc1 | x | x | x | n | 108.5 | n
C[C@@H]1CN([C@@H](C)CO)C(=O)c2cc(NC(=O)NC3CCCCC3)ccc2O[C@H]1CN(C)S(=O)(=O)c1cccs1 | x | n | n | n | x | n
CC(=O)C1=C(C)N(Cc2ccc(Cl)cc2)C(=S)NC1c1ccc(Cl)cc1 (stereo not drawn) | n | 60 | n | n | x | x
Cc1cc(C)c(C)c(S(=O)(=O)ON2C(=O)c3ccccc3C2=O)c1C | x | x | 56 | n | n | n
Cc1ccc(Cc2nnc3n(-c4ccccc4)nc(C(=O)c4ccccc4)n3c2=O)cc1 | n | n | x | x | 91 | n
Cc1ccc(-c2ccc([C@H]3[C@@H](CO)N4CCCCN(C(=O)c5ccc(F)cc5)C[C@H]34)cc2)cc1 | 73 | x | n | n | n | n
CN(C)CCCNC(=O)[C@H]1[C@H](CO)[C@H]2Cn3c(ccc(C4=CCCC4)c3=O)[C@H]2N1CCC(F)(F)F | x | 57.0[16.7 µM] | n | n | n | x
CC1CN(S(=O)(=O)c2cc(C(=O)NC(C)c3cccnc3)ccc2Cl)CC(C)O1 (stereo not drawn) | n | n | n | 43 | n | n
COc1ccc(CN2C[C@H](C)[C@@H](OC)CN(C)C(=O)c3ccc(NC(=O)c4nc5ccccc5s4)cc3OC[C@H]2C)cc1 | n | n | n | n | n | x
Cc1cc(NC(=O)CCC(=O)N(CCC(C)C)C(C(=O)NC2CCCC2)c2cccnc2)no1 (stereo not drawn) | x | x | x | x | 105 | n
C[C@H]1CN([C@@H](C)CO)S(=O)(=O)c2ccc(-c3ccccc3)cc2O[C@H]1CN(C)C(=O)c1ccccc1F | x | n | n | n | n | n
COc1ccc2c3c([nH]c2c1)[C@@H](CO)N(C(=O)Nc1cccc(F)c1)CC31CCN(S(=O)(=O)c2cccc(C)c2)CC1 | 96 | x | n | n | x | x
O=C(C[C@@H]1CC[C@H]2[C@@H](COC[C@H](O)CN2C(=O)Nc2ccc(Cl)cc2)O1)NCCc1ccncc1 | n | n | n | n | n | n
Cc1nnc(NC(=O)c2ccc3c(c2)OCO3)s1 | n | n | n | n | n | n
Cc1nc2sc(C(c3ccco3)N3CCC(Cc4ccccc4)CC3)c(O)n2n1 (stereo not drawn) | n | 82 | n | n | n | n
CC(C)NC(=O)N1C[C@H]2[C@@H](c3ccccc31)[C@H](CO)N2C(=O)Nc1ccccc1 | n | x | n | n | n | n
CCC(C)N(C(=O)CSc1nncn1C)C1CCS(=O)(=O)C1 (stereo not drawn) | n | n | n | 102 | n | n
O=c1[nH]nc(-c2ccc(F)cc2)cc1Cc1cccs1 | n | n | n | 46 | x | x
CCC(=O)N[C@H]1CC[C@@H](CC(=O)NCCN2CCCCC2)O[C@@H]1CO | n | n | n | n | n | n
COc1ccc(CCNC(N)=S)cc1OC | n | x | x | 53 | x | n
COCC(=O)N1CCCCN2[C@H](C1)[C@@H](c1ccc(-c3ccc(C)cc3)cc1)[C@@H]2CO | 115 | x | n | n | n | n
SMILES | PAX8 reporter | HIV Env fusion | EWS-Fli block | INS-1E GSIS act | C2C12 statin | miR-122 sensor
O=C(Nc1nc2ccccc2[nH]1)c1ccc(OC(F)F)cc1 | n | n | n | n | n | n
CO[C@H](CN(C)C(=O)C1CC1)[C@H](C)CN(C(=O)Nc1ccc(C(F)(F)F)cc1)[C@H](C)CO | n | n | n | n | n | x
CCOC(=O)Nc1ccc(C)cc1Br | n | n | x | x | 108 | n
C[C@H](CO)N1C[C@H](C)[C@H](CN(C)S(=O)(=O)c2ccc(F)cc2)Oc2ccc(NC(=O)Nc3ccc(C(F)(F)F)cc3)cc2CC1=O | x | x | n | n | x | x
Cc1cc(C(=O)Nc2ccc3c(c2)C(=O)N(C)[C@H]2CC[C@@H](CC(=O)NCc4ccc(-c5ccccc5)cc4)O[C@@H]2CO3)no1 | 64.9 | n | n | n | n | x
Cc1sc2nc(C(C)C)nc(SCC(=O)N3CCN(C(=O)c4ccco4)CC3)c2c1C | x | 62.0 | x | x | n | n
C#CC(=O)N(c1cccc(OC)c1)C(C(=O)NC1CCCC1)c1cccs1 (stereo not drawn) | x | x | n | 145.8 | n | n
COc1ccc(CNC(=O)CCS(=O)(=O)c2ccc3c(c2)NC(=O)CS3)cc1 | n | n | x | 145 | n | n
CCc1ccc(CN(C)C(=O)c2cc(COc3ccc(-n4cncn4)cc3)on2)cc1 | n | n | n | n | n | n
C[C@H]1CCCCO[C@@H](CN(C)C(=O)c2ccccc2)[C@@H](C)CN([C@@H](C)CO)C(=O)c2cc(NC(=O)c3ccccc3)ccc2O1 | n | n | x | n | x | n
CO[C@H]1CN(C)C(=O)c2cc(NC(C)=O)ccc2OC[C@H](C)N(Cc2nccs2)C[C@@H]1C | x | n | n | n | n | n
COC(=O)C[C@H]1CC[C@H]2[C@@H](COc3ccc(NC(=O)c4ccc(F)cc4)cc3C(=O)N2C)O1 | n | x | x | n | x | x
C[C@H](CO)N1C[C@H](C)[C@@H](CN(C)C(=O)CN(C)C)Oc2ncc(-c3ccccc3F)cc2C1=O | x | n | n | n | n | n
COCCNC(=O)C[C@H]1CC[C@H]2[C@@H](COc3ccc(NC(=O)c4cnccn4)cc3C(=O)N2C)O1 | n | x | n | n | n | n
COc1ccc(S(=O)(=O)Nc2ccc3c(c2)OCCO3)cc1Cl | x | x | x | x | 113.9 | n
C[C@@H]1CCCCO[C@H](CN(C)C(=O)c2ccccc2)[C@@H](C)CN([C@H](C)CO)C(=O)c2cc(NC(=O)CCC(F)(F)F)ccc2O1 | n | n | n | n | x | n

High-throughput results deposited in PubChem by Broad Institute.
